CHO-K1 Ca ag: M1 agonist counterscreen hit in parental CHO-K1 cells. Fluo-8 calcium fluorescence; scaled to maximal ATP response, vehicle zero. activation, % at 3 µM. 360,000 tested, 0.48% active. AID 602248; in the data active means activation above about 15%;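 further: untransfected CHO-K1 host cells lacking M1 receptor as counterscreen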
M1 PAM: potentiates human M1 receptor response to acetylcholine; CHO-K1 hM1, Fluo-8 calcium fluorescence, ACh EC20; 0% = ACh EC20, 100% = maximal ACh; 360,000 tested, 0.088% active; activation, % at 3 µM; in the data active means activation above about 19%, passing the limit was not always enough
Target sequence (P11229 whole entry, looked up): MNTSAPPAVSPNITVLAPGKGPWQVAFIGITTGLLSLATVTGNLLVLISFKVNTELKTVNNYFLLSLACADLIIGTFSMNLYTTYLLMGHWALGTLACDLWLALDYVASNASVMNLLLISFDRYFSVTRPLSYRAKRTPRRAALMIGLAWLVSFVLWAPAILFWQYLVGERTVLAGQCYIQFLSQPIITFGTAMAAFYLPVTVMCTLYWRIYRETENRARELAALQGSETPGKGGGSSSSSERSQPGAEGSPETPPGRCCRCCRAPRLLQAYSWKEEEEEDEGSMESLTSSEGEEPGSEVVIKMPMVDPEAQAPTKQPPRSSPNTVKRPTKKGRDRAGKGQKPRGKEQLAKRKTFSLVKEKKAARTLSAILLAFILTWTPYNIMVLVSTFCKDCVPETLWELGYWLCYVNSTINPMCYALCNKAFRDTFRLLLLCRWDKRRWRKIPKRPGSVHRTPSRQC
M1 ag: activates human CHRM1 receptor; P11229; CHO-K1 hM1, Fluo-8 calcium fluorescence, agonist mode; 0% DMSO, 100% acetylcholine EC100; activation, % at 3 µM; 360,000 tested, 0.33% active; AID 588814;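 active means activation above the run's mean compound activation plus 3 SD, cut at about 16% in these data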;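 further: peak over basal fluorescence ratio within a 140 s kinetic read after compound addition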
CHO-K1 Ca PAM: counter-screen for M1 PAMs: effect in parental CHO-K1 cells; ATP EC20, Fluo-8 calcium fluorescence; 0% at ATP EC20, 100% at ATP max; activation, % at 3 µM; 360,000 tested, 0.02% active;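 active means activation above the run cutoff, the mean activation of all test compounds plus 3 SD, cut at about 40% in these data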;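 further: peak over basal fluorescence ratio in a 140 s read after ATP addition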
M1 antag: blocks human M1 muscarinic receptor; P11229; CHO-K1 hM1, Fluo-8 calcium fluorescence, ACh EC80 antagonist; inhibition, % at 3 µM; 360,000 tested, 1.3% active;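 active means percent inhibition above its own plate's cutoff, namely the mean of that plate's compound wells plus 3 SD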;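 further: peak over basal fluorescence ratio during 140 s after agonist addition; 0% = ACh EC80 plus DMSO and 100% = DMSO alone without agonist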
CHO-K1 Ca antag: counter-screen for M1 antagonists: effect in parental CHO-K1 cells | inhibition, % at 3 µM | 360,000 tested, 0.6% active | ATP-induced calcium, Fluo-8 fluorescence | AID 602250;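 active means inhibition above a per-plate cutoff, the plate's mean sample inhibition plus 3 SD, cut at about 24% in these data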;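 further: 0% = DMSO plus EC80 ATP and 100% = DMSO alone without ATP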
Starred values were filed as active, the others as inactive; . = not tested or not shown. Only some compounds are listed: those with a hit (about 2.3% of all), similar ones and a draw of the others.

SMILES	CHO-K1 Ca ag	M1 PAM	M1 ag	CHO-K1 Ca PAM	M1 antag	CHO-K1 Ca antag
C=C[C@H]1CN2CCC1C[C@H]2[C@H](O)c1ccnc2ccc(OC)cc12 (stereo partly specified)	-0.5	-3.1	-5.3	-2.9	-13.1	-0.2
COc1ccc(NC(=O)CSC(C)c2nc3ccccc3c(=O)[nH]2)cc1 (stereo unspecified)	3.6	7.3	-4.0	6.0	-3.5	6.1
Cc1ccccc1-n1nnnc1SC(C)C(=O)Nc1ccc(N2CCN(C)CC2)cc1 (stereo unspecified)	0.1	-21.3	-4.8	5.4	50.5*	-8.5
CC(C(=O)NC(C)(C)C)N(Cc1cccs1)C(=O)CCN1CCc2ccccc21 (stereo unspecified)	22.5*	-3.0	-4.8	1.6	5.5	4.3
COc1ccc(CNS(=O)(=O)CCNC(=O)c2ccc3c(c2)OCO3)cc1	-0.5	0.6	-2.2	-18.8	0.5	23.9*
O=C(c1cccc(Cl)c1)N1CCN(c2ccccn2)CC1	0.6	-6.0	-3.3	-5.6	-5.4	15.0
CCN(CC)S(=O)(=O)c1ccc(NC(=O)c2ccc(N(C)S(C)(=O)=O)cc2)cc1	3.6	-10.8	0.5	-4.6	6.3	9.4
CCOC(=O)c1ccc(NC(=O)C2CCN(S(=O)(=O)c3ccccc3)CC2)cc1	0.5	11.4	3.4	17.2	-20.4	0.5
Cc1cc(Nc2ccc(Cl)cc2)nc(NCc2ccccc2)n1	8.5	6.6	0.8	16.2	3.2	12.1
COc1ccc(C2CC(c3cccs3)=NN2C(=O)CSc2nncn2C)cc1OC (stereo unspecified)	-0.4	9.2	-5.7	1.4	-15.2	-12.7
CCOCCn1c(CN2CCN(C)CC2)nc2c1c(=O)n(C)c(=O)n2C	-0.2	28.7*	-1.4	18.4	-31.2	-5.8
Cc1cccc(C(=O)NC(=S)NNC(=O)c2ccccc2Cl)c1	71.5*	-25.1	91.1*	-3.8	27.4	3.3
CCOC(=O)C1(C)CCCCCN1C(=O)c1ccc(C(=O)OC)cc1 (stereo unspecified)	0.4	8.7	-1.9	21.2	-22.4	-20.8
CCCNC(=O)C1(C)CCCN(Cc2ccc(Oc3ccccc3)cc2)C1 (stereo unspecified)	0.4	-24.9	-8.0	9.6	39.7*	0.2
CC1CCN(Cc2ccc(NC(=O)CC3Oc4ccccc4NC3=O)cc2)CC1 (stereo unspecified)	1.2	-32.3	-12.2	15.1	98.7*	-1.1
CC(C)(C)C(=O)N1CCC[C@H]1C(O)(c1ccccc1)c1ccccc1	-0.6	0.9	-4.1	-1.6	-1.2	7.9
C/C(=N/NC(=O)CNC(=O)Cc1ccccc1)c1ccc(Cl)cc1	-0.5	13.8	-2.7	-1.8	-20.3	-5.1
CCOc1ccc2nc(C)cc(Nc3cccc([N+](=O)[O-])c3)c2c1	0.6	-6.6	-12.7	14.8	7.0	-2.1
COc1ccc(N2CCN(c3nc(NCCO)nc(N4CCOCC4)n3)CC2)cc1	0.7	12.2	0.3	-7.7	-4.2	27.1*
Nc1nc(N)c(N=O)c(Nc2cccc(Cl)c2)n1	4.5	.	.	23.6	.	-29.3
COc1ccc(OC)c(-c2nnc3n2N=C(c2ccc(OC(F)F)c(OCC4CC4)c2)CS3)c1	-0.1	-30.0	-9.7	2.1	39.7*	-14.4
O=C(CNS(=O)(=O)c1c(Cl)cccc1Cl)OCC(=O)N1CCN(c2ccccc2)CC1	1.1	-6.2	-6.8	-12.3	13.1	25.9*
COCCNC(=O)CN1C(=O)NC2(CCCc3ccccc32)C1=O (stereo unspecified)	0.5	3.7	-0.1	13.2	67.1*	1.5
CNS(=O)(=O)c1cnccc1N1CCN(C)CC1	2.9	6.0	-11.7	17.3	-4.7	4.8
CC(C)(C)OC(=O)CNC(=O)c1[nH]cnc1C(=O)Nc1ccc(CNC(=O)OC(C)(C)C)cc1	5.9	-28.5	-0.1	-18.9	52.5*	13.4
CN(N=C(c1ccccc1)c1ccccc1)c1ccccc1	1.1	5.2	0.9	16.5	-5.5	-5.7
CCOC(=O)c1c(C)oc2ccc(NS(=O)(=O)c3ccc(C(=O)O)cc3)cc12	-1.0	-9.2	-4.9	0.2	14.0	7.8

Compound activity from PubChem.
